# The whole screen tested about 13,000 compounds, of which about 3,200 (25%) showed an effect of 50% or more. Some of the results follow.
# Test system: P. falciparum stage V gametocytes
# Design: BacTiter-Glo ATP luminescence viability of purified stage V gametocytes in 384-well plates, per cent inhibition versus DMSO
# Conditions: 48 h, 5 µM; inhibitor
row,SMILES,% Inhibition [%]
1,CC(C)(CNC(=O)C1CCN(CCOc2ccc(F)c(F)c2)CC1)c1nc(-c2ccc(Cl)c(O)c2)c(-c2ccncc2)[nH]1 [TCMDC-141136],-40.38
2,CCOc1ccc2nc(C)cc(NN=Cc3ccccc3F)c2c1 [TCMDC-142092],61.8
3,Cn1c(=O)n(C)c2cc(CNCCNc3ccnc4cc(Cl)ccc34)ccc21 [TCMDC-125236],26.13
4,COCCNCc1cccc(C#Cc2cc3ncnc(Nc4ccc(OCc5cccc(F)c5)c(Cl)c4)c3s2)n1 [TCMDC-138842],7.186
5,COc1ccc(-c2cccc(CNCc3ccc(F)cc3)c2)cc1S(=O)(=O)NCCN1CCCC1 [TCMDC-132408],73.1
6,N#Cc1ccc(NC(=O)c2ccc(C(=O)NCCCCN3CCC(c4ccc5c(c4OCCOC4CCCCO4)CCCC5)CC3)cc2)cc1 (stereo not shown) [TCMDC-138789],80.58
7,O=C1NC(=O)C(c2cccc(NC(=O)c3ccncc3)c2)=C1c1ccccc1 [TCMDC-140924],2.839
8,O=C(NCc1cccc(OC(F)(F)F)c1)c1cnc2c(c1)nc(-c1cnc(-c3ccccc3)[nH]1)n2CCc1cnc[nH]1 [TCMDC-139690],-64.98
9,CC[C@H]1CN2CC[C@H]1C[C@H]2[C@H](O)c1cc(-c2ccccc2C)nc2ccc(OC)cc12 [TCMDC-141190],15.24
10,CCc1cn(C)c2c(N3CCCC3=O)cc(C(=O)N[C@@H](Cc3ccccc3)[C@H](O)CNCc3cccc(OC)c3)cc12 [TCMDC-135195],21.06
11,CNCCCNc1ccnc2cc(Cl)ccc12 [TCMDC-125233],36.92
12,COc1ccc2nc3cc(Cl)ccc3c(NCCCCNc3c4ccc(Cl)cc4nc4ccc(OC)cc34)c2c1 [TCMDC-138218],112.4
13,Cn1c2c(c3ccccc31)CN(CCC1(c3ccc(Cl)c(Cl)c3)CN(C(=O)c3ccccc3)CCO1)CC2 (stereo not drawn) [TCMDC-135562],-29.91
14,CN1CCC(NCc2ccc(-c3ccc(S(=O)(=O)NCc4ccccc4)c(F)c3)cc2)CC1 [TCMDC-132235],73.08
15,O=C(NC1CC1)c1ccc(N2CCC(Oc3ccc(F)cc3)CC2)nc1 [TCMDC-134053],8.582
16,O=C1CSc2ccc(CNC3CCN(CCc4c(Cl)cnc5ccc(Cl)cc45)CC3)nc2N1 [TCMDC-141959],32.4
17,COc1ccc(-c2cnc(N)c(-c3ccc(C(N)=O)cc3)c2)cc1OC [TCMDC-133349],67.55
18,CC(=O)c1c[nH]c(C(=O)Nc2ccc(-c3cn4ccccc4n3)cc2)c1 [TCMDC-124599],36.18
19,COc1ccc2nccc(NC(=O)N3CCC(NCCOc4cc(F)cc(F)c4)CC3)c2n1 [TCMDC-140666],29.69
20,CC1CCC(C[C@@H](C(=O)N[C@H](C(=O)Nc2nccs2)[C@@H](C)O)[C@H](CCC(F)(F)F)N(O)C=O)CC1 (stereo partly shown) [TCMDC-138352],2.054
21,O=C(c1cc(-c2cccs2)[nH]n1)N1CCN(S(=O)(=O)c2ccc(Cl)cc2)CC1 [TCMDC-124702],54.51
22,OCCOCn1cnc2cnc(N[C@H]3OC[C@H](O)[C@@H](O)[C@@H]3O)nc21 [TCMDC-138106],14.1

row,SMILES,% Inhibition [%]
1,Cc1cc(CNCC2CCC(CNCCCc3ccccc3)CC2)ccc1O (stereo not shown) [TCMDC-140409],40.71
2,Fc1ccc2nc(-c3cccc(-c4ccc(CN5CCN(CCN6CCOCC6)CC5)cc4)c3)[nH]c2c1 [TCMDC-133942],39.55
3,Cc1cc(N2CCC(C)CC2)nc2cc(O)ccc12 [TCMDC-124413],-4.047
4,COCCNCc1cccc(-c2cccc(CN(C(=O)Nc3ccccc3)C3CCN(Cc4ccccc4)CC3)c2)c1 [TCMDC-140586],56.29
5,O=C(Nc1ccccc1Cc1ccccc1)c1ccccc1[N+](=O)[O-] [TCMDC-124438],42.41
6,Cc1cc(C2CCN(CCCCNC(=O)c3ccc(-c4ccc(C(F)(F)F)cc4)cc3)CC2)c(C)cc1OCC(N)=O [TCMDC-138800],4.975
7,CCc1nc2ccc(C(=O)OC)nc2n1Cc1ccc2oc(-c3ccccc3N)c(Br)c2c1 [TCMDC-131989],82.84
8,O=C(NCc1ccc(Cl)c(Cl)c1)c1ccc(-c2nc3cc(F)c(F)cc3[nH]2)cc1 [TCMDC-140460],62.28
9,Cc1ccc2c(c1)C1(CC(=O)N(CCc3scnc3C)C1=O)C(=O)N2Cc1ccccc1 (stereo not shown) [TCMDC-136702],3.881
10,CCn1c(-c2nonc2N)nc2c(Cl)ncc(O[C@H](CCN)c3ccccc3F)c21 [TCMDC-133566],-5.634
11,CS(=O)(=O)CCNCc1ccc(-c2ccc3ncnc(Nc4ccc(OCc5ccccc5)c(Cl)c4)c3c2)o1 [TCMDC-138467],19.81
12,CCOc1cc(C2C(C(=O)OC(C)C)=C(C)NC3=C2C(=O)CC(c2ccc(Cl)cc2)C3)ccc1OC(C)=O (stereo not shown) [TCMDC-125628],-56.66
13,COc1ccc(C2(CNCC(O)c3cccc([N+](=O)[O-])c3)CCCCC2)cc1OC (stereo not shown) [TCMDC-125753],32.79
14,CCc1ccc(C2=Nn3c(nnc3-c3cccs3)SC2)cc1 [TCMDC-124336],80.16
15,Cc1noc(C)c1-c1cccc(CNCc2ccc(-c3cccc(-c4nc5ccccc5[nH]4)c3)cc2)c1.O=C(O)C(F)(F)F [TCMDC-132565],-39.99
16,CCCCCCN1CCCN(Cc2ccc(C(=O)Nc3ccc(C)c(F)c3)cc2)CC1 [TCMDC-136411],22.16
17,COc1ccc2nc3cc(Cl)ccc3c(N)c2c1.Cl [TCMDC-125835],124.4
18,COc1ccc(NC(=O)c2ccc(-c3cccc(OCc4ccccc4)c3)cc2)cc1N1CCN(C)CC1 [TCMDC-138991],-59.54
19,O=C(Nc1cccc(CN2CCCN(Cc3ccc(O)cc3)CC2)c1)c1cc(F)cc(F)c1 [TCMDC-141881],2.179
20,O=C(Nc1cccnc1)c1cc(-c2cc(Cl)ccc2O)n[nH]1 [TCMDC-125322],-15.69
21,Nc1nc2c(ncn2OC[C@H]2COP(=O)(O)CO2)c(=O)[nH]1 [TCMDC-131638],1.746

# — article PMC4552634, “A New Set of Chemical Starting Points with Plasmodium falciparum Transmission-Blocking Potential for Antimalarial Drug Discovery” (PLoS ONE, 2015)
